From the supplement of paper PMC4466140

molecular target: AgAbp1; test: SPOT peptide array binding signal intensity (averaged, normalized) (arbitrary units (background-subtracted, floor 0; scale differs between SH3 domains)); higher = stronger binding of the SH3 domain to the peptide
In short: (§1)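 GST-fused SH3 domains, from four yeast species, were produced in E. coli BL21(DE3) and captured on glutathione Sepharose. Membranes of cellulose carrying synthetic 15-mer peptides, in which cysteines had been replaced by serines, were exposed to each domain at 10 μg/ml overnight at 4°C in TBS-based blocking buffer. After anti-GST antibody, an HRP anti-mouse secondary and luminol, spots were imaged and quantified using Genespotter. Binding signal is normalized and background-subtracted spot intensity, averaged over replicates, in arbitrary units that differ between domains.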

Binder	SPOT peptide array binding signal intensity
NLPKRKPPKLQGPFS	117

molecular target: AgBbc1; test: as above
In short: as §1

Binder	SPOT peptide array binding signal intensity
NLPKRKPPKLQGPFS	7.75

molecular target: AgBem1-D1; test: as above
In short: as §1

Binder	SPOT peptide array binding signal intensity
NLPKRKPPKLQGPFS	244

molecular target: AgBzz1-D1; test: as above
In short: as §1

Binder	SPOT peptide array binding signal intensity
NLPKRKPPKLQGPFS	148

molecular target: AgBzz1-D2; test: as above
In short: as §1

Binder	SPOT peptide array binding signal intensity
NLPKRKPPKLQGPFS	77.5

molecular target: AgCyk3; test: as above
In short: as §1

Binder	SPOT peptide array binding signal intensity
NLPKRKPPKLQGPFS	2.5

molecular target: AgFus1; test: as above
In short: as §1

Binder	SPOT peptide array binding signal intensity
NLPKRKPPKLQGPFS	64

molecular target: AgHof1; test: as above
In short: as §1

Binder	SPOT peptide array binding signal intensity
NLPKRKPPKLQGPFS	37.5

molecular target: AgHse1; test: as above
In short: as §1

Binder	SPOT peptide array binding signal intensity
NLPKRKPPKLQGPFS	1020

molecular target: AgLsb1; test: as above
In short: as §1

Binder	SPOT peptide array binding signal intensity
NLPKRKPPKLQGPFS	≤ 0

molecular target: AgLsb4; test: as above
In short: as §1

Binder	SPOT peptide array binding signal intensity
NLPKRKPPKLQGPFS	56

molecular target: AgMyo5; test: as above
In short: as §1

Binder	SPOT peptide array binding signal intensity
NLPKRKPPKLQGPFS	4.75

molecular target: AgNbp2; test: as above
In short: as §1

Binder	SPOT peptide array binding signal intensity
NLPKRKPPKLQGPFS	247

molecular target: AgRvs167; test: as above
In short: as §1

Binder	SPOT peptide array binding signal intensity
NLPKRKPPKLQGPFS	2.67

molecular target: AgSho1; test: as above
In short: as §1

Binder	SPOT peptide array binding signal intensity
NLPKRKPPKLQGPFS	12

molecular target: AgSla1-D1-D2; test: as above
In short: as §1

Binder	SPOT peptide array binding signal intensity
NLPKRKPPKLQGPFS	258

molecular target: AgSla1-D3; test: as above
In short: as §1

Binder	SPOT peptide array binding signal intensity
NLPKRKPPKLQGPFS	2

molecular target: CaAbp1-D1; test: as above
In short: as §1

Binder	SPOT peptide array binding signal intensity
NLPKRKPPKLQGPFS	1870

molecular target: CaAbp1-D2; test: as above
In short: as §1

Binder	SPOT peptide array binding signal intensity
NLPKRKPPKLQGPFS	1400

molecular target: CaBbc1; test: as above
In short: as §1

Binder	SPOT peptide array binding signal intensity
NLPKRKPPKLQGPFS	51

molecular target: CaBem1-D1; test: as above
In short: as §1

Binder	SPOT peptide array binding signal intensity
NLPKRKPPKLQGPFS	13

molecular target: CaBzz1-D1; test: as above
In short: as §1

Binder	SPOT peptide array binding signal intensity
NLPKRKPPKLQGPFS	157

molecular target: CaBzz1-D2; test: as above
In short: as §1

Binder	SPOT peptide array binding signal intensity
NLPKRKPPKLQGPFS	162

molecular target: CaCyk3; test: as above
In short: as §1

Binder	SPOT peptide array binding signal intensity
NLPKRKPPKLQGPFS	102

molecular target: CaFus1; test: as above
In short: as §1

Binder	SPOT peptide array binding signal intensity
NLPKRKPPKLQGPFS	186

molecular target: CaHof1; test: as above
In short: as §1

Binder	SPOT peptide array binding signal intensity
NLPKRKPPKLQGPFS	0.5

molecular target: CaHse1; test: as above
In short: as §1

Binder	SPOT peptide array binding signal intensity
NLPKRKPPKLQGPFS	119

molecular target: CaLsb1; test: as above
In short: as §1

Binder	SPOT peptide array binding signal intensity
NLPKRKPPKLQGPFS	≤ 0

molecular target: CaLsb4; test: as above
In short: as §1

Binder	SPOT peptide array binding signal intensity
NLPKRKPPKLQGPFS	127

molecular target: CaMyo5; test: as above
In short: as §1

Binder	SPOT peptide array binding signal intensity
NLPKRKPPKLQGPFS	≤ 0

molecular target: CaNbp2; test: as above
In short: as §1

Binder	SPOT peptide array binding signal intensity
NLPKRKPPKLQGPFS	2240

molecular target: CaRvs167; test: as above
In short: as §1

Binder	SPOT peptide array binding signal intensity
NLPKRKPPKLQGPFS	1.67

molecular target: CaRvs167-3; test: as above
In short: as §1

Binder	SPOT peptide array binding signal intensity
NLPKRKPPKLQGPFS	34.2

molecular target: CaSho1; test: as above
In short: as §1

Binder	SPOT peptide array binding signal intensity
NLPKRKPPKLQGPFS	300

molecular target: CaSla1-D1-D2; test: as above
In short: as §1

Binder	SPOT peptide array binding signal intensity
NLPKRKPPKLQGPFS	48

molecular target: CaSla1-D3; test: as above
In short: as §1

Binder	SPOT peptide array binding signal intensity
NLPKRKPPKLQGPFS	0.5

molecular target: ScAbp1; test: as above
In short: as §1

Binder	SPOT peptide array binding signal intensity
NLPKRKPPKLQGPFS	179
